# Data published in article PMC7862700, “An all-to-all approach to the identification of sequence-specific readers for epigenetic DNA modifications on cytosine”.
# How the values were obtained:
# Experiment in all cases: DAPPL (digital affinity profiling via proximity ligation, sequencing); 10 mM Tris-HCl pH 7.5, 50 mM NaCl, 1 mM DTT, 4% glycerol, room temperature, 30 min; GST-TFs on glutathione beads, 16-mer random dsDNA library, 0.1% formaldehyde crosslink after washing; high values mean tight binding
# Conditions in all cases: protein: recombinant; tags: N-terminal GST; dsDNA, one strand shown
# [1] = biological target: T1, SPIC (Homo sapiens, UniProt Q8N5J4 1-248)
# T1 sequence: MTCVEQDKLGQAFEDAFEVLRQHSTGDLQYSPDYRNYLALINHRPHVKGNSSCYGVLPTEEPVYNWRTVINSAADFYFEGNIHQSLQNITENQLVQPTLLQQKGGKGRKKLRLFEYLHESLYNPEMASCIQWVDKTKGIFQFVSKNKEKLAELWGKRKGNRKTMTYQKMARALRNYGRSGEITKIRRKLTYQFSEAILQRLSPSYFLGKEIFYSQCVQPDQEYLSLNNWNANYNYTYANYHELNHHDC
# Procedure, shortened: (§1)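 Human transcription factors fused to GST were expressed in yeast, captured on glutathione beads, given DNA barcodes and pooled with a GST-only negative control. Pools were incubated with 200 nmole of a 16-mer random double-stranded DNA library in Tris/NaCl/DTT/glycerol buffer at room temperature for 30 min. They were then washed, crosslinked with 0.1% formaldehyde, proximity-ligated (BsaI/T4 ligase, 1 h, 37 °C), PCR-amplified and sequenced on an Illumina NextSeq500. Binding signal is each 6-mer's read frequency for a factor divided by its frequency for the GST control.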
# [2] = biological target: T2, ERF (Homo sapiens, UniProt P50548 1-548)
# T2 sequence: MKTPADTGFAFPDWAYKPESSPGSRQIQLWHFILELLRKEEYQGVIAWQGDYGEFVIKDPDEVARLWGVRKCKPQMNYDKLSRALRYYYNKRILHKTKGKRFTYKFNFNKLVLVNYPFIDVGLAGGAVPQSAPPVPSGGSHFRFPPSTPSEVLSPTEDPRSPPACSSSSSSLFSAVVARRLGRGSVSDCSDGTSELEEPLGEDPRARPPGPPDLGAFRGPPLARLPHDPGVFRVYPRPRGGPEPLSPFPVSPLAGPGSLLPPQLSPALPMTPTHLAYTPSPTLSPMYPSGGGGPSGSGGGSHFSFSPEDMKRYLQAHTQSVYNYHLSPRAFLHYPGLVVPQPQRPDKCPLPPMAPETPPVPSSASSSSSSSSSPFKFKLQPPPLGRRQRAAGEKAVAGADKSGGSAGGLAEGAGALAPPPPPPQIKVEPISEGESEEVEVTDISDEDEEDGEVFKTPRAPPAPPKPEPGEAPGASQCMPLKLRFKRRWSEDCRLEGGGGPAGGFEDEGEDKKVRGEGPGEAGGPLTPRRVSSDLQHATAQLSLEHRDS
# Procedure, shortened: as §1
# [3] = biological target: T3, ELK1 (Homo sapiens, UniProt P19419 1-428)
# T3 sequence: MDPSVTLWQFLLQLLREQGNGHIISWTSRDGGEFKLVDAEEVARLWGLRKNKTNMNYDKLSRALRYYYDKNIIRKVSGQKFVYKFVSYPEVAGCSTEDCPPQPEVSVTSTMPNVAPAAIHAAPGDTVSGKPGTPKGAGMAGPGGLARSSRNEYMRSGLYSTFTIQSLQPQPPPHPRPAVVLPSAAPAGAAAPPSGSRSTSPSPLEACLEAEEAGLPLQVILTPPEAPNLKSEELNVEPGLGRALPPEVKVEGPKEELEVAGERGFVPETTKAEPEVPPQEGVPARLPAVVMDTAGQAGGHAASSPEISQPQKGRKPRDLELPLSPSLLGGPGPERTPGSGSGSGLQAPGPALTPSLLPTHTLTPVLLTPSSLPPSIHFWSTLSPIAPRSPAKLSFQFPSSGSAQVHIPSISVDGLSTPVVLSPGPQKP
# Procedure, shortened: as §1
# [4] = biological target: ELF1 (Homo sapiens, UniProt P32519 1-619)
# Procedure, shortened: as §1
# [5] = biological target: T4, ELK3 (Homo sapiens, UniProt P41970 1-407)
# T4 sequence: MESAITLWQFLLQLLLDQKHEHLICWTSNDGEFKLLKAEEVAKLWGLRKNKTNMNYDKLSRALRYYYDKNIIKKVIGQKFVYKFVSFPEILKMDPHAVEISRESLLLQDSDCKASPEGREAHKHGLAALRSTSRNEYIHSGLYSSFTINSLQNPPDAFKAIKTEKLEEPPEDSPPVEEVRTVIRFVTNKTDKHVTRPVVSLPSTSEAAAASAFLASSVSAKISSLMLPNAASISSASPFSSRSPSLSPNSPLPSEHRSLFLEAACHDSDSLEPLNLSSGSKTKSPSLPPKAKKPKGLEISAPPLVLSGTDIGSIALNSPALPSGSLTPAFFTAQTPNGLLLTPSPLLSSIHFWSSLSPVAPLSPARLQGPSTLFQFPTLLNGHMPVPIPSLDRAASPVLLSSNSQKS
# Procedure, shortened: as §1
# [6] = biological target: T5, FEV (Homo sapiens, UniProt Q99581 1-238)
# T5 sequence: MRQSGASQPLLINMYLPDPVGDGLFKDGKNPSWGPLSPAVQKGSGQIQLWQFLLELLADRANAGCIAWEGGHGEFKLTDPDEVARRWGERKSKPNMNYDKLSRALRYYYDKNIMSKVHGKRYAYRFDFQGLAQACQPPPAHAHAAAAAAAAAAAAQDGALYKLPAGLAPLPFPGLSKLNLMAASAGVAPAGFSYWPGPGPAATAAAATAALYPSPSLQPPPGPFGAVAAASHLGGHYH
# Procedure, shortened: as §1
# [7] = biological target: T6, ELF3 (Homo sapiens, UniProt P78545 1-371)
# T6 sequence: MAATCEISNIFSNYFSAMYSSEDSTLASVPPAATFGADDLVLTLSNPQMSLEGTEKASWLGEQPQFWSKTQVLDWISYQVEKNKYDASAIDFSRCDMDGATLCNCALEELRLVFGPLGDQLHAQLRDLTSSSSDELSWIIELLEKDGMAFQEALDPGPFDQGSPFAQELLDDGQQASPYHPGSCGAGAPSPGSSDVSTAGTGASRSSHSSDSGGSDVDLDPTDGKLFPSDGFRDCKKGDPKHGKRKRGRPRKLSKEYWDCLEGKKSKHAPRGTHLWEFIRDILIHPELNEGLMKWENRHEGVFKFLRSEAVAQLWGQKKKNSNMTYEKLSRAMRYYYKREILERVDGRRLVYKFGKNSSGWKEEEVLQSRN
# Procedure, shortened: as §1
# [8] = biological target: T7, ETV3L (Homo sapiens, UniProt Q6ZN32 1-361)
# T7 sequence: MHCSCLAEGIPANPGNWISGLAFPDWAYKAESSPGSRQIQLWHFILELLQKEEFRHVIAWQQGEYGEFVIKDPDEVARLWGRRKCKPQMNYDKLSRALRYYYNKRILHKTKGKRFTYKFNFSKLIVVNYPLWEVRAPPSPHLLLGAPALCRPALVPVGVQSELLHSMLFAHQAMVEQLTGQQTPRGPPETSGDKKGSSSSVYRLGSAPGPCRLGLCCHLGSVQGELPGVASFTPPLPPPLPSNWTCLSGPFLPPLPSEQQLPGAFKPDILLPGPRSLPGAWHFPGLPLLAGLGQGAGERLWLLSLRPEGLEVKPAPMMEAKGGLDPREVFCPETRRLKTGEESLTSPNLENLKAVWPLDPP
# Procedure, shortened: as §1
# [9] = biological target: T8, ETV3 (Homo sapiens, UniProt P41162-2 1-143)
# T8 sequence: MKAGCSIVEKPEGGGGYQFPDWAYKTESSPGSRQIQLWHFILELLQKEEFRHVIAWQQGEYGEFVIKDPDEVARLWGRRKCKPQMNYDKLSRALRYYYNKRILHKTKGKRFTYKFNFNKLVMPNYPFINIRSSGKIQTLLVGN
# Procedure, shortened: as §1
# [10] = biological target: ETV6 (Homo sapiens, UniProt P41212 1-452)
# Procedure, shortened: as §1
# [11] = biological target: CRX (Homo sapiens, UniProt O43186 1-299)
# Procedure, shortened: as §1
# [12] = biological target: T9, SPDEF (Homo sapiens, UniProt O95238 1-335)
# T9 sequence: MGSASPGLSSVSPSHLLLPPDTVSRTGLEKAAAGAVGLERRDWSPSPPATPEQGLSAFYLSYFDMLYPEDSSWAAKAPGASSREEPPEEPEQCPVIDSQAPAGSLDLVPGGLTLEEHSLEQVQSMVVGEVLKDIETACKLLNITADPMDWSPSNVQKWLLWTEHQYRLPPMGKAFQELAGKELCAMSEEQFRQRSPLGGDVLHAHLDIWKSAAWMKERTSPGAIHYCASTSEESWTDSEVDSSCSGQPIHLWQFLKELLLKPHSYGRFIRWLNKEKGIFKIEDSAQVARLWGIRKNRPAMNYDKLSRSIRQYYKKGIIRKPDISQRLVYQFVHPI
# Procedure, shortened: as §1
# [13] = biological target: T10, ETV7 (Homo sapiens, UniProt Q9Y603 1-341)
# T10 sequence: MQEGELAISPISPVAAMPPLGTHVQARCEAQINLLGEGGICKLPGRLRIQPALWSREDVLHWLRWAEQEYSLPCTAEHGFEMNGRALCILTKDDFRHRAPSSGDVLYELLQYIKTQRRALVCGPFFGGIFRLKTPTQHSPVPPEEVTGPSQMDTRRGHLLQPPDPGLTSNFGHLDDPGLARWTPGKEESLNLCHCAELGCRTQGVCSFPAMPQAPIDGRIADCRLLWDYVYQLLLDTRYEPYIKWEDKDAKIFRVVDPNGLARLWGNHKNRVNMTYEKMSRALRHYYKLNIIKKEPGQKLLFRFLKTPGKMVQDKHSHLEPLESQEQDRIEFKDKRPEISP
# Procedure, shortened: as §1
# Sequence of ETV6 (P41212 whole entry): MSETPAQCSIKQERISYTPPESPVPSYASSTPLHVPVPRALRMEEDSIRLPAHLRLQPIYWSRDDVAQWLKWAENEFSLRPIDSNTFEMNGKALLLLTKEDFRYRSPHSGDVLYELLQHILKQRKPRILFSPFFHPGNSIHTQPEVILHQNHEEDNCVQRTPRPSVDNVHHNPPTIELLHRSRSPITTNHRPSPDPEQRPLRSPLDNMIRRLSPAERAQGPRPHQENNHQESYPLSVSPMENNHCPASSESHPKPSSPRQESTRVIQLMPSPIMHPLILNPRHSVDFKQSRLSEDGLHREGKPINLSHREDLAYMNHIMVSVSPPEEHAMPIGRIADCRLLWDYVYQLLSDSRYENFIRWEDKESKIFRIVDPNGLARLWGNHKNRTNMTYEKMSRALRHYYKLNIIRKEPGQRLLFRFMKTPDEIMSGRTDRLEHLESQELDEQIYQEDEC
# Sequence of CRX (O43186 whole entry): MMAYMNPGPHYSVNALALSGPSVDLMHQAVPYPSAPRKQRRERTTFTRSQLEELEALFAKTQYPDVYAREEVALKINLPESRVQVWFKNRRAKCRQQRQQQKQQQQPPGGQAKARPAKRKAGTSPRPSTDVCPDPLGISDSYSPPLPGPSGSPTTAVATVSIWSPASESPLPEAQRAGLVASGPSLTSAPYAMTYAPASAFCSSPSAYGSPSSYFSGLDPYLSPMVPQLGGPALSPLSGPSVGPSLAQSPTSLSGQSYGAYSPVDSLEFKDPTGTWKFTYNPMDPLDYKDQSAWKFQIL
# Sequence of ELF1 (P32519 whole entry): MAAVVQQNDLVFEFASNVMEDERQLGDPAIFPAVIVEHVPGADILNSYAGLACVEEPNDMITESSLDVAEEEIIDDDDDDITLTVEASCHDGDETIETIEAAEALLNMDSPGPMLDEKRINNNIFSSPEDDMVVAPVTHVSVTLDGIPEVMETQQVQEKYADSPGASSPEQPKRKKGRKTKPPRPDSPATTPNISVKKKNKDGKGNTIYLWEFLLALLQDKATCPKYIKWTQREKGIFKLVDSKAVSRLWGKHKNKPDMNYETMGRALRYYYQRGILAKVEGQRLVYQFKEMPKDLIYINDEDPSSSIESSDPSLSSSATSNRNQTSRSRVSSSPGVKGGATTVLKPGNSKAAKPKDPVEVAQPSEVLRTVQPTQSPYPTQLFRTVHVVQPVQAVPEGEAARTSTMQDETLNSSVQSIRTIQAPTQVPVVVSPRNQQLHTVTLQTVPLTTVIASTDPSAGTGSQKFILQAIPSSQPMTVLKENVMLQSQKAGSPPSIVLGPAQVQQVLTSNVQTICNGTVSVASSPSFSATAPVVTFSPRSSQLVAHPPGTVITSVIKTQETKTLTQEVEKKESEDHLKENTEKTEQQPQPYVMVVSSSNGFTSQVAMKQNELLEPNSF
sequence,measurement,setting,value
AGCACG,binding signal,[1],"1.02 fold enrichment (6-mer frequency, TF over GST control)"
same,binding signal,[2],"1.01 fold enrichment (6-mer frequency, TF over GST control)"
GGTTAC,binding signal,[3],"1.05 fold enrichment (6-mer frequency, TF over GST control)"
same,binding signal,[4],"1.01 fold enrichment (6-mer frequency, TF over GST control)"
same,binding signal,[5],"1.04 fold enrichment (6-mer frequency, TF over GST control)"
same,binding signal,[6],"1 fold enrichment (6-mer frequency, TF over GST control)"
same,binding signal,[1],"1.05 fold enrichment (6-mer frequency, TF over GST control)"
same,binding signal,[7],"1.07 fold enrichment (6-mer frequency, TF over GST control)"
same,binding signal,[8],"1.01 fold enrichment (6-mer frequency, TF over GST control)"
same,binding signal,[9],"1.01 fold enrichment (6-mer frequency, TF over GST control)"
same,binding signal,[10],"1.02 fold enrichment (6-mer frequency, TF over GST control)"
TAAGGC,binding signal,[1],"1.02 fold enrichment (6-mer frequency, TF over GST control)"
same,binding signal,[11],"1.52 fold enrichment (6-mer frequency, TF over GST control)"
GCGACA,binding signal,[6],"1.02 fold enrichment (6-mer frequency, TF over GST control)"
same,binding signal,[1],"1.03 fold enrichment (6-mer frequency, TF over GST control)"
same,binding signal,[2],"1.04 fold enrichment (6-mer frequency, TF over GST control)"
same,binding signal,[8],"1.04 fold enrichment (6-mer frequency, TF over GST control)"
same,binding signal,[12],"1 fold enrichment (6-mer frequency, TF over GST control)"
same,binding signal,[13],"1.05 fold enrichment (6-mer frequency, TF over GST control)"
same,binding signal,[9],"1.01 fold enrichment (6-mer frequency, TF over GST control)"
same,binding signal,[10],"1.04 fold enrichment (6-mer frequency, TF over GST control)"
